Results on 96 compounds are retold here after PubChem BioAssay AID717 (Columbia University Molecular Screening Center, 2007).

Hit rate of the full screen: of about 91,000 compounds, about 40 (0.04%) were called active. No stated cut-off is given here; in the data, active means activation above about 37%; inactive means the rest. A selection follows.

In the assay the target is Bifunctional epoxide hydrolase 2 (Homo sapiens) (UniProt P34913). In words: soluble epoxide hydrolase activators, primary screen, biochemical, human sEH (AID 717). The conditions noted are these: purified human sEH enzymatic activity, activator screen; at 2 µM; stronger effect = higher value.
Sequence of Bifunctional epoxide hydrolase 2 (Homo sapiens) (P34913 whole entry, looked up): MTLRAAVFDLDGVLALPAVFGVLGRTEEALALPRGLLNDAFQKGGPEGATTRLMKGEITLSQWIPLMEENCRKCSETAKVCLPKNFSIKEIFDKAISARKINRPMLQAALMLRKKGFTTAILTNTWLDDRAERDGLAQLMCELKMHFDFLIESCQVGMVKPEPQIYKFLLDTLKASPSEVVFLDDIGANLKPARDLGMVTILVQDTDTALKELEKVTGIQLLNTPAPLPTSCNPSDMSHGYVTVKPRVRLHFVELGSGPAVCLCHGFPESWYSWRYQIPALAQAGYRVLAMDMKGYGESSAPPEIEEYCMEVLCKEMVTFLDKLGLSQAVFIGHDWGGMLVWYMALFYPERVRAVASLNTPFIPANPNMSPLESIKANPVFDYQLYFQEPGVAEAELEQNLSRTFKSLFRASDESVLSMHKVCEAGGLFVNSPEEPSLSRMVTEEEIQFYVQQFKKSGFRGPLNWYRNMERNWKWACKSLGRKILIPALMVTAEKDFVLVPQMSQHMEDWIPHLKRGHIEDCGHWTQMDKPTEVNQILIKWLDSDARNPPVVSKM
As for `COc1ccc(C)cc1NC(=O)CCC(=O)Nc1nnc(C(F)(F)F)s1`, the activation was -15.1% (inactive).

In the case of `Cc1nnsc1S(=O)(=O)Cc1ccccc1Cl`, the activation is -3.8% (inactive).

In the case of `CCCCNC(=O)c1onc(CSc2cccc(OC)c2)c1C(=O)O`, the activation was 11.8% (inactive).

Take `CS(=O)(=O)N1CCN(c2ccc(C(=O)NC3C4CC5CC(C4)CC3C5)cc2[N+](=O)[O-])CC1` (stereo unspecified): the activation is 8.8% (inactive).

Regarding `C(=N/N1CCN(c2ccccc2)CC1)/c1cccs1`, the activation is 4.8% (inactive).

As to `COCCCNC(NC(=O)c1ccc(C)cc1)C(Cl)(Cl)Cl` (stereo unspecified), the activation was 18.3% (inactive).

As to `CCOC(=O)C1=C(CN2CCc3ccccc32)NC(=O)NC1c1cc(C)ccc1C` (stereo unspecified), the activation was 7.8% (inactive).

`Nc1ccc(-c2sc(N)nc2-c2ccccc2)cc1`: the activation was 10.7% (inactive).

With `COCC(C)NC(=O)c1ccc(-n2nc(C(F)(F)F)cc2-c2cccs2)cc1` (stereo unspecified), the activation was 3.4% (inactive).

Regarding `CC(=O)c1cn(CCCCCCCCCCn2cc(C(C)=O)c(=O)[nH]c2=O)c(=O)[nH]c1=O`, the activation was 3.2% (inactive).

Consider `Cc1csc(=NC(=O)c2ccccc2)n1CCO`, for which the activation was 7.3% (inactive).

For `CCc1ccc(C(=O)CSc2nnc(C)c(=O)[nH]2)cc1`, the activation is -0.4% (inactive).

For `CCCn1nnnc1NC(=O)COc1ccc(Cl)cc1C`, the activation was 36.8% (inactive).

`COc1ccccc1CNC(=O)c1ccc(SC)cc1OC`: the activation is 1% (inactive).

Take `Cc1nn(C)cc1/C=C1\CCC/C(=C\c2cn(C)nc2C)C1=O`: the activation is 11.7% (inactive).

As to `CCN(CC)c1nc(-c2ccccc2)cc(C(F)(F)F)c1C#N`, the activation is 30.7% (inactive).

On to `Nc1c(-c2cccc(Cl)c2)cnn1-c1cccc([N+](=O)[O-])c1`, for which the activation was 0.1% (inactive).

For `O=c1c2ccccc2c(-c2ccc(Br)cc2)nn1Cc1ccccc1`, the activation is -4.3% (inactive).

Take `O=C(COC(=O)c1ccccc1NC(=O)c1ccco1)Nc1ccc2c(c1)OC(F)(F)O2`: the activation was -28.9% (inactive).

Consider `CCCCNCc1ccc(SC)cc1`, for which the activation is -8.5% (inactive).

Regarding `NC(=O)N1CCCC1C(=O)Nc1ccc(Cl)c(Cl)c1` (stereo unspecified), the activation is -4.5% (inactive).

As for `CCCCNC(=O)CSc1nc2ccc(NC(=O)CSc3nnc(COc4ccccc4C)n3C)cc2s1`, the activation was -88.3% (inactive).

Regarding `Cc1cc(C(=O)OCC(=O)Nc2ccc(F)c(F)c2)c(C)o1`, the activation is -9.4% (inactive).

Turning to `COc1ccc(CCNC(=S)NC(=O)/C=C/c2ccc(C)cc2)cc1OC`, the activation is 3.7% (inactive).

Consider `CC1=NN(Cc2ccccc2)C(=O)/C1=C/c1ccc(N(C)C)cc1`, for which the activation is 4.2% (inactive).

As for `CCn1cc(C(=O)N/N=C(/C)c2ccc(F)cc2)c(=O)c2cc(F)c(N3CCCC3)cc21`, the activation was 11.6% (inactive).

On to `COc1ccc(NS(=O)(=O)c2ccc(NC(=S)NC(=O)CC(C)C)cc2)cc1`, for which the activation is 1.9% (inactive).

In the case of `O=C(NCCCN1CCOCC1)c1cc2c(s1)CCC2`, the activation was -5.4% (inactive).

Turning to `O=C(CN1C(=O)NC(Cc2ccccc2)(Cc2ccccc2)C1=O)NCC1CCCCC1`, the activation is 11.9% (inactive).

Consider `O=C(OCN1C(=O)c2ccccc2C1=O)/C(=C\c1ccco1)NC(=O)c1ccccc1`, for which the activation was -78.7% (inactive).

On to `COC(=O)CNC(=O)c1ccccc1[N+](=O)[O-]`, for which the activation is 18.9% (inactive).

As to `CCOc1ccc(C(CCc2ccccc2)NC(=O)c2ccc(OC)c(OC)c2)cc1OCC` (stereo unspecified), the activation was 23.3% (inactive).

Take `CC(CNc1ccc([N+](=O)[O-])cc1)NC(=O)c1ccccc1Br` (stereo unspecified): the activation is 5% (inactive).

As for `C=CCn1c(-c2ccc(Cl)cc2)ccc(C#N)c1=O`, the activation was 2.9% (inactive).

On to `COc1ccc2c(c1)SC(C)CC2=O` (stereo unspecified), for which the activation is 13.9% (inactive).

Consider `CC1(C)CC(=O)C(C=NCCN2CCN(C(=S)Nc3cccc(Cl)c3)CC2)=C(O)C1`, for which the activation is -11.3% (inactive).

Consider `Cc1ccc(-c2csc(N(Cc3ccco3)C(=O)c3cccs3)n2)cc1`, for which the activation was 11.6% (inactive).

Turning to `CCOC(=O)NNC(=O)c1ccc(Cl)cc1`, the activation is 0.5% (inactive).

For the compound `CC(Oc1ccc(Cl)cc1Cl)C(=O)/C=C/N(C)C` (stereo unspecified), the activation was -10% (inactive).

Consider `COc1ccc(/C=N/Nc2nc3ccccc3c(=O)[nH]2)cc1`, for which the activation was 10% (inactive).

For the compound `O=[N+]([O-])c1ccc(NCCCN2CCOCC2)c(Cl)c1`, the activation was -17.1% (inactive).

`Clc1ccc(-n2nnnc2CN2CCCCC2)cc1Cl`: the activation is -4% (inactive).

In the case of `C=CCOC(=O)C1=C(C)NC(C)=C(C(=O)OCC=C)C1c1cccs1`, the activation was 8.4% (inactive).

With `COc1ccc(-c2cc(C(=O)n3cnc4ccccc43)c3ccccc3n2)cc1`, the activation was 11.7% (inactive).

Regarding `COc1cc(C(=O)N2CCN(C/C=C/c3ccccc3)CC2)cc(OC)c1C`, the activation is 11.7% (inactive).

For the compound `CCCCNC(=S)NNC(=O)c1cc(C)on1`, the activation is -1.6% (inactive).

With `CN(CC#CCC(c1ccccc1)c1ccccc1)C(C)(C)C`, the activation is -4.2% (inactive).

Consider `CC(C)(C)c1cc2cccnc2n1Cc1ccccc1`, for which the activation was -9.8% (inactive).

On to `COc1cc(C2C(C(=O)OCCC#N)=C(C)NC3=C2S(=O)(=O)c2ccccc23)cc(OC)c1OC` (stereo unspecified), for which the activation is -9% (inactive).

For `c1ccc(CSc2ncnc3c2sc2nc(N4CCOCC4)c4c(c23)CCCC4)cc1`, the activation was -8.4% (inactive).

Take `c1cnc(Nc2nc(-c3ccc4ccccc4c3)cs2)nc1`: the activation is 9.6% (inactive).

`c1ccc2c(CSCc3nc4ccccc4[nH]3)cccc2c1`: the activation was -10.8% (inactive).

Take `CCOC(=O)c1c(NC(=O)c2ccc(N3CCOCC3)c([N+](=O)[O-])c2)sc(C)c1C`: the activation was -11.3% (inactive).

`O=C(CN1CCN(S(=O)(=O)c2ccc(Cl)s2)CC1)NCc1ccc(Cl)cc1`: the activation was 0.3% (inactive).

As to `COc1ccc(C(=S)Nc2ccccc2)cc1`, the activation was -3.8% (inactive).

As for `Cc1nn(-c2ccccc2)c(Cl)c1C(=O)Nc1ccccc1`, the activation was 2% (inactive).

Turning to `O=C(CNC(=O)c1cc2c(s1)CCC2)Nc1ccccc1Br`, the activation is -12.2% (inactive).

On to `CCNC(=S)N1CCN(C(=O)c2ccco2)CC1`, for which the activation was 1% (inactive).

Turning to `COc1cc(/C=N/O)cc(Br)c1OS(=O)(=O)c1ccc(C)cc1`, the activation was 12.9% (inactive).

Consider `CCOC(=O)COc1cc(OCC(=O)OCC)c2c(=O)cc(-c3ccccc3)oc2c1`, for which the activation was 15.3% (inactive).

Take `Cc1ccc(C(=O)NNC(=O)OC(C)(C)C)c(Cl)c1`: the activation is 2% (inactive).

Take `Cc1ccc(NC(=S)N/N=C2/CCCc3c(C)cc(C)cc32)cc1`: the activation is 9.9% (inactive).

In the case of `O=C(CCC(=O)OCc1cccc(C(=O)Oc2ccccc2)c1)Nc1cccc2ccccc12`, the activation is -9.6% (inactive).

In the case of `O=C(CSCc1c(Cl)cccc1Cl)NN1C(=O)c2ccccc2C1=O`, the activation is -21.2% (inactive).

With `Cc1ccc(N2C(=O)C(Cc3ccccc3)NC2=S)cc1` (stereo unspecified), the activation is -3.9% (inactive).

As to `COc1ccc(NC(=O)CSc2nc(N)c(-c3ccccc3)c(=O)[nH]2)cc1`, the activation was -3.7% (inactive).

For `Cc1nn(C)c(Oc2ccccc2)c1[N+](=O)[O-]`, the activation is -3% (inactive).

For `O=C(CSc1ccc(/C=N/NC(=O)c2cccc(F)c2)o1)Nc1ccccc1`, the activation is -79% (inactive).

Consider `CCOc1c2ccc(C(=O)NCc3ccc(OC(F)(F)F)cc3)cc2nn1C`, for which the activation was -0.5% (inactive).

Turning to `CC1=NN(C(=O)c2ccccc2Br)C(O)(c2cccnc2)C1` (stereo unspecified), the activation is -13.7% (inactive).

For the compound `Cc1nn(-c2ccccn2)c2c1C(c1ccncc1)C1=C(CC(C)(C)CC1=O)N2` (stereo unspecified), the activation is 3.8% (inactive).

Consider `Cc1ccc(Oc2ccc3c(c2)C(=O)N(c2cccc4cccnc24)C3=O)cc1`, for which the activation is -10.3% (inactive).

Regarding `Cc1cc(C)c2c(-n3cccc3)c(C(=O)NNS(=O)(=O)c3ccc(F)cc3)sc2n1`, the activation was 11.1% (inactive).

For `Cc1nn(C)cc1C(=O)NNC(=S)Nc1ccc(Cl)cc1`, the activation was -12.9% (inactive).

On to `O=C(NC1=NCCS1)[C@H](Cc1ccccc1)N1C(=O)c2ccccc2C1=O`, for which the activation is -7.6% (inactive).

Consider `CCCCNC(=O)CCn1c(=S)[nH]c2cc3c(cc2c1=O)OCO3`, for which the activation is -13.6% (inactive).

With `O=C(c1cccc(F)c1)N1CCN(c2ccc([N+](=O)[O-])c(N3CCCCC3)c2)CC1`, the activation is -8.2% (inactive).

`COc1ccc(N(CC(=O)N/N=C/c2cccc3c2OCCO3)S(=O)(=O)c2ccc(NC(C)=O)cc2)cc1`: the activation was 5.2% (inactive).

For the compound `COc1ccccc1-c1n[nH]c2c1[C@H](C)CC[C@H]2C(C)C`, the activation was 15.1% (inactive).

As to `COc1cccc2c1OCC(C(=O)NCc1ccc(Cl)cc1Cl)=C2`, the activation is -78.6% (inactive).

Consider `COc1ccc([N+](=O)[O-])cc1NC(=O)CCc1ccccc1`, for which the activation was -7.7% (inactive).

As for `CCn1c2ccccc2c2cc(NC(=O)C/C(C)=N/NC(=O)c3ccccc3N)ccc21`, the activation was -2.8% (inactive).

`COc1ccccc1CSc1nc2ccccc2[nH]1`: the activation was 2.2% (inactive).

Consider `O=C(CNC(=O)c1ccccc1)NCC(=O)OCc1ccc(Cl)cc1`, for which the activation is 5.3% (inactive).

Consider `c1ccc(-n2nnnc2NC2CCCCCC2)cc1`, for which the activation was 12.5% (inactive).

`COc1ccc(C(=O)NC(=S)Nc2ccccc2N2CCN(S(C)(=O)=O)CC2)cc1OC`: the activation is -12% (inactive).

Take `Cc1nnc(NC(=O)CSc2nc(C3CCCCC3)nc3ccccc23)s1`: the activation was 1.6% (inactive).

`Cc1c(C(=O)OC(C)C)sc(NC(=O)c2cccnc2)c1C#N`: the activation is -4.7% (inactive).

As for `Cc1ccc(NC(=S)Nc2ncccc2C)c(C)c1`, the activation was -5.2% (inactive).

Take `CCOC(=O)C1CN(S(=O)(=O)c2ccc(F)cc2)C1`: the activation is 6.7% (inactive).

`CCCC(=O)NC(Nc1ccccc1OC)C(Cl)(Cl)Cl` (stereo unspecified): the activation was -3.9% (inactive).

With `CC(C)C(=O)OCC(=O)Nc1ccc2c(c1)CCC2`, the activation is -1.7% (inactive).

Consider `Cc1ccc(S(=O)(=O)N(CC(=O)N/N=C/c2ccc(F)cc2)c2cccc3cccnc23)cc1`, for which the activation is 6.1% (inactive).

For the compound `N#Cc1c(C(F)(F)F)cc(-c2ccccc2)nc1SCC(=O)N1CCOCC1`, the activation is 0.7% (inactive).

As for `N#C/C(=C1/CCCN1)c1ccccn1`, the activation is -2.3% (inactive).

For the compound `Cc1cc(C)cc(OCC(=O)NNC(=O)c2cc3ccccc3oc2=O)c1`, the activation was 2% (inactive).
